13 compounds from PubChem BioAssay (EPA / NIEHS) can be followed below.

Records with an inconclusive call do not appear. Activity calls are given as the source filed them. How the source made its calls: active means hit-call score of the fitted dose curve at least 0.9, where 1 is the maximum; inconclusive means response in the unintended direction; inactive means score below 0.9.

The test system of the assay is guinea pig Dopamine Transporter (DAT), gene 100714898. Briefly: NVS_TR_gDAT: NovaScreen (NVS) Transporter Assay for guinea pig Dopamine Transporter (DAT) (AID 2283369).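 Further: active compounds lower bound radioligand signal relative to DMSO.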 The protocol: NVS_TR_gDAT is a biochemical, single-readout assay that uses extracted gene-proteins from Guinea pig striatal membranes in a tissue-based cell-free assay. Measurements were taken 2 hours after chemical dosing in a 48-well plate.NVS_TR_gDAT is one of one assay component(s) measured or calculated from the NVS_TR_gDAT assay. It is designed to make measurements of radioligand binding, a form of binding reporter, as detected with scintillation counting signals by Filter-based radiodetection technology.Data from the assay component NVS_TR_gDAT was analyzed into 1 assay endpoint. This assay endpoint, NVS_TR_gDAT, was analyzed in the positive analysis fitting direction relative to DMSO as the negative control and baseline of activity. Using a type of binding reporter, loss-of-signal activity can be used to understand changes in the binding as they relate to the gene Slc6a3. Furthermore, this assay endpoint can be referred to as a primary readout, because the performed assay has only produced 1 assay endpoint. To generalize the intended target to other relatable targets, this assay endpoint is annotated to the transporter intended target family, where the subfamily is neurotransmitter transporter.
Binding assays used specific radioligands (tritiated, iodinated) with non-radioactive competitive displacement ligands in agonist or antagonist protocols (as indicated) and various reference compounds and inhibitors to titrate specific binding to receptors and transporters. Most enzyme assays (CYPs, kinases, phosphatases, proteases, HDACs) used recombinant protein and specific substrates (fluorescence mostly, some colorimetric and radioactive) and inhibitors, followed by a biochemical separation of substrate and product. All assays for the biochemical HTS were initially run in duplicate at a single concentration (10 uM for CYP450 assays and 25 uM for all others). Assay-chemical combinations meeting a pre-defined threshold (e.g., 30% inhibition and other criteria defined below) were then run in singleton concentration-response format with maximum concentration of 20 uM for CYPs and 50 uM for all others. Each assay was run with positive and negative controls, and concurrent controls on every plate. The follow-up (secondary) screen tested active chemical-pairs in concentration series, as well as a few additional assays not tested in the primary screen, some selected negative inactives, and several cases re-run in the concentration series for confirmatory purposes.
As to `CCOC(=O)c1ccc(C2CCC(NC[C@H](O)COc3ccc(O)c(NS(C)(=O)=O)c3)CC2)cc1` (stereo partly drawn), the AC50 (in general, the concentration giving half of the maximal activity seen) was 8.87 µM (active).
Same read-out and setting: as for `CCOC(=O)COc1ccc2c(c1)CC(NCC(O)c1cccc(Cl)c1)CC2` (stereo not drawn), the figure is 10.6 µM (active).
Still for that read-out and setting: as for `CCn1nc(Cc2ccccc2)cc1C1CCN(C[C@H]2C[C@H](N(C)[C@@H](C(=O)O)C(C)C)C[C@@H]2c2cccc(F)c2)CC1`, the figure is 13.8 µM (active); as for `CN(C)c1ccc(N=NS(=O)(=O)O)cc1`, 27.1 µM (active).
On the same count and under the same terms, the figure for `Nc1ccc(Nc2ccccc2)cc1` is 25 µM (active); for `Cc1[nH]cnc1C[C@H]1CCc2c(C)c3ccccc3n2C1=O` it is 12.7 µM (active).
Consider `O=C(OC[C@H]1O[C@@H](OC(=O)c2cc(O)c(O)c(OC(=O)c3cc(O)c(O)c(O)c3)c2)[C@H](OC(=O)c2cc(O)c(O)c(OC(=O)c3cc(O)c(O)c(O)c3)c2)[C@@H](OC(=O)c2cc(O)c(O)c(OC(=O)c3cc(O)c(O)c(O)c3)c2)[C@@H]1OC(=O)c1cc(O)c(O)c(OC(=O)c2cc(O)c(O)c(O)c2)c1)c1cc(O)c(O)c(OC(=O)c2cc(O)c(O)c(O)c2)c1`, for which the compound was classed as inactive.
Still for that read-out and setting: the entry for `CC(=O)OCCC(C)C` is “inactive”.
Turning to `CCc1cc(SCc2sc(-c3ccc(C(F)(F)F)cc3)nc2CN2CCN(c3ccc(OC)cc3)CC2)ccc1OCC(=O)O`, the AC50 is 15.2 µM (active).
Same read-out and setting: the figure for `O=c1[nH]c2ccc(S(=O)CCN3CCC(Cc4ccc(F)cc4)CC3)cc2o1` (stereo not drawn) is 6.75 µM (active).
The same measure, in the same setting: as for `O=C(O)CC(O)C(=O)O` (stereo not drawn), the figure is 5.6 µM (active).
As for `COc1cccc(-c2ccc(/C=C\CN3CCCCCC3)cc2Cl)c1`, the AC50 was 14.5 µM (active).
The same measure, in the same setting: the figure for `CCOc1cccc(-n2cc(C(=O)N3CCN(c4cc(C(=O)O)c5ccccc5c4)CC3)nc2-c2ccc(C)cc2)c1` is 23.8 µM (active).
